Test results taken from PubChem BioAssay AID1159580 (chemical genetic matrix, 2015).
Values joined by “and” are separate entries in the source; they are usually repeats but may differ in a detail not shown here. Equal values may be shown once. The whole screen tested about 5,500 compounds, of which about 2,000 (36%) were called active. Not shown: some 18% with an inconclusive outcome. No stated cut-off is given here; in the data, active means normalized growth mostly below about 0.91 (no sharp cut-off); inconclusive means no clear call, values can overlap the other calls; inactive means mostly above about 0.92. This is one part of the list.

Experiment: chemical genetic growth profiling, strain panel (AID 1159580);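 further: tested at 20 µM; growth read once vehicle control cultures reached saturation at 30 °C; 1 = growth at the plate median or of vehicle wells; lower values mean less growth of the strain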
Settings: growth OD

Measured: normalized growth

O=c1[nH]oc2c1CCNC2
inactive: S. cerevisiae deletion strains, locus YKL009W, strain mrt4, hits give low values 0.992 | S. cerevisiae deletion strains, locus YKL068W, hits give low values 0.982 | S. cerevisiae deletion strains, locus YKL085W, strain MDH1 (second series), hits give low values 1.03 | S. cerevisiae deletion strains, locus YKL085W, strain MDH1, hits give low values 1.03 | S. cerevisiae deletion strains, locus YKL160W, strain elf1, hits give low values 0.99 | S. cerevisiae deletion strains, locus YKL190W, strain CNB1, hits give low values 1.01 | S. cerevisiae deletion strains, locus YKR001C, strain vps1, hits give low values 0.977 | S. cerevisiae deletion strains, locus YKR026C, strain gcn3, hits give low values 1 | S. cerevisiae deletion strains, locus YKR091W, strain srl3, hits give low values 1 | S. cerevisiae deletion strains, locus YLL001W, strain dnm1, hits give low values 0.973 | S. cerevisiae deletion strains, locus YLL026W, hits give low values 0.989 | S. cerevisiae deletion strains, locus YLL041C, strain sdh2, hits give low values 1.01 | S. cerevisiae deletion strains, locus YLR027C, strain aat2, hits give low values 0.99 | S. cerevisiae deletion strains, locus YLR039C, strain RIC1, hits give low values 1.01 | S. cerevisiae deletion strains, locus YLR058C, strain SHM2, hits give low values 0.999 | S. cerevisiae deletion strains, locus YLR102C, strain apc9, hits give low values 0.982 | S. cerevisiae deletion strains, locus YLR113W, strain HOG1, hits give low values 0.974 | S. cerevisiae deletion strains, locus YLR221C, strain rsa3, hits give low values 0.999 | S. cerevisiae deletion strains, locus YLR258W, strain gsy2, hits give low values 1 | S. cerevisiae deletion strains, locus YLR262C, strain YPT6 (second series), hits give low values 1 | S. cerevisiae deletion strains, locus YLR262C, strain YPT6, hits give low values 0.993 | S. cerevisiae deletion strains, locus YLR268W, strain sec22, hits give low values 1.01 | S. cerevisiae deletion strains, locus YLR320W, strain mms22, hits give low values 1.01 | S. cerevisiae deletion strains, locus YLR330W, strain CHS5, hits give low values 0.986 | S. cerevisiae deletion strains, locus YLR342W, strain FKS1 (second series), hits give low values 0.989 | S. cerevisiae deletion strains, locus YLR342W, strain FKS1, hits give low values 0.975 | S. cerevisiae deletion strains, locus YLR357W, strain rsc2, hits give low values 0.957 | S. cerevisiae deletion strains, locus YLR370C, strain arc18, hits give low values 1 | S. cerevisiae deletion strains, locus YLR371W, strain rom2, hits give low values 0.975 | S. cerevisiae deletion strains, locus YLR384C, strain iki3, hits give low values 0.999 | S. cerevisiae deletion strains, locus YLR418C, strain cdc73, hits give low values 1.05 | S. cerevisiae deletion strains, locus YML016C, strain PPZ1, hits give low values 1.01 | S. cerevisiae deletion strains, locus YML032C, strain rad52, hits give low values 0.954 | S. cerevisiae deletion strains, locus YML120C, strain ndi1, hits give low values 0.993 | S. cerevisiae deletion strains, locus YML124C, strain tub3, hits give low values 0.987 | S. cerevisiae deletion strains, locus YMR058W, strain fet3, hits give low values 1.01 | S. cerevisiae deletion strains, locus YMR078C, strain ctf18, hits give low values 0.97 | S. cerevisiae deletion strains, locus YMR125W, strain sto1, hits give low values 0.989 | S. cerevisiae deletion strains, locus YMR129W, hits give low values 0.996 | S. cerevisiae deletion strains, locus YMR205C, strain PFK2, hits give low values 0.992 | S. cerevisiae deletion strains, locus YMR223W, strain ubp8, hits give low values 0.967 | S. cerevisiae deletion strains, locus YMR231W, strain pep5, hits give low values 0.995 | S. cerevisiae deletion strains, locus YMR263W, strain SAP30, hits give low values 1.02 | S. cerevisiae deletion strains, locus YMR307W, strain GAS1, hits give low values 1.06 and 0.998 | S. cerevisiae deletion strains, locus YNL067W, strain RPL9B, hits give low values 1.03 | S. cerevisiae deletion strains, locus YNL071W, strain lat1, hits give low values 1.01 | S. cerevisiae deletion strains, locus YNL128W, strain TEP1, hits give low values 1.03 | S. cerevisiae deletion strains, locus YNL153C, strain GIM3, hits give low values 1.03 | S. cerevisiae deletion strains, locus YNL175C, strain NOP13, hits give low values 1.02 | S. cerevisiae deletion strains, locus YNL183C, strain NPR1, hits give low values 0.924 | S. cerevisiae deletion strains, locus YNL197C, strain WHI3, hits give low values 1.05 | S. cerevisiae deletion strains, locus YNL209W, strain ssb2, hits give low values 0.999 | S. cerevisiae deletion strains, locus YNL224C, strain SQS1, hits give low values 1.02 | S. cerevisiae deletion strains, locus YNL233W, strain BNI4, hits give low values 1.04 | S. cerevisiae deletion strains, locus YNL248C, strain rpa49, hits give low values 1.01 | S. cerevisiae deletion strains, locus YNL250W, strain rad50, hits give low values 0.966 | S. cerevisiae deletion strains, locus YNL271C, strain bni1, hits give low values 0.989 | S. cerevisiae deletion strains, locus YNL298W, strain CLA4, hits give low values 0.962 | S. cerevisiae deletion strains, locus YNL307C, strain MCK1, hits give low values 0.988 | S. cerevisiae deletion strains, locus YNL322C, strain KRE1 (second series), hits give low values 0.995 | S. cerevisiae deletion strains, locus YNL322C, strain KRE1, hits give low values 0.999 | S. cerevisiae deletion strains, locus YNR049C, strain mso1, hits give low values 1 | S. cerevisiae deletion strains, locus YNR052C, strain pop2, hits give low values 0.955 | S. cerevisiae deletion strains, locus YOL006C, strain TOP1, hits give low values 1.09 | S. cerevisiae deletion strains, locus YOL012C, strain htz1 1.13 | S. cerevisiae deletion strains, locus YOL147C, strain pex11, hits give low values 0.979 | S. cerevisiae deletion strains, locus YOR001W, strain rrp6, hits give low values 0.991 | S. cerevisiae deletion strains, locus YOR061W, strain CKA2, hits give low values 1 | S. cerevisiae deletion strains, locus YOR069W, strain VPS5, hits give low values 0.993 | S. cerevisiae deletion strains, locus YOR070C, strain gyp1, hits give low values 0.999 | S. cerevisiae deletion strains, locus YOR080W, strain dia2, hits give low values 0.998 | S. cerevisiae deletion strains, locus YOR083W, strain WHI5 (second series), hits give low values 1 | S. cerevisiae deletion strains, locus YOR083W, strain WHI5, hits give low values 0.976 | S. cerevisiae deletion strains, locus YOR106W, strain vam3, hits give low values 1 | S. cerevisiae deletion strains, locus YOR136W, strain idh2, hits give low values 0.975 | S. cerevisiae deletion strains, locus YOR144C, strain elg1, hits give low values 0.989 | S. cerevisiae deletion strains, locus YOR184W, strain ser1, hits give low values 0.955 | S. cerevisiae deletion strains, locus YOR231W, strain MKK1, hits give low values 1.01 | S. cerevisiae deletion strains, locus YOR265W, strain rbl2, hits give low values 0.994 | S. cerevisiae deletion strains, locus YOR270C, strain vph1, hits give low values 1.04 | S. cerevisiae deletion strains, locus YOR290C, strain snf2, hits give low values 0.995 | S. cerevisiae deletion strains, locus YOR316C, strain cot1, hits give low values 0.995 | S. cerevisiae deletion strains, locus YPL051W, strain arl3, hits give low values 0.996 | S. cerevisiae deletion strains, locus YPL055C, strain LGE1, hits give low values 1.07 and 1.01 | S. cerevisiae deletion strains, locus YPL078C, strain atp4, hits give low values 0.992 | S. cerevisiae deletion strains, locus YPL106C, strain sse1, hits give low values 0.985 | S. cerevisiae deletion strains, locus YPL240C, strain hsp82, hits give low values 1.01 | S. cerevisiae deletion strains, locus YPL241C, strain CIN2, hits give low values 0.996 | S. cerevisiae deletion strains, locus YPL256C, strain CLN2, hits give low values 1.01 | S. cerevisiae deletion strains, locus YPR119W, strain clb2, hits give low values 0.985 | S. cerevisiae deletion strains, locus YPR141C, strain kar3, hits give low values 0.972 | S. cerevisiae deletion strains, locus YPR163C, strain tif3, hits give low values 0.968 | S. cerevisiae deletion strains, locus YPR167C, strain met16, hits give low values 0.993 | S. cerevisiae deletion strains, strain wtn01, hits give low values 1.01 | S. cerevisiae strains, strain wild type, hits give low values 0.998
